The target of the first experiment is RNF113A. The experiment is described as follows: pooled miR-30 sensor sort-seq; sequence = guide strand. Conditions: shRNA.
For the sequence TTCGTCGCTACTGCTGCCGCTT, the sensor-assay potency score (higher = more potent) was -0.608.
Regarding TAGTTTAGCAATCAATTCTTTC, the sensor-assay potency score (higher = more potent) was -0.827.
For TTCGCTGCTCAAGTCGCCGTAA, the sensor-assay potency score (higher = more potent) is -0.391.
Sequence TTAGCAATCAATTCTTTCGCTG had a sensor-assay potency score (higher = more potent) of 0.0148.
The same measure, in the same setting: then TAGCAATCAATTCTTTCGCTGG, with 0.133.
Same read-out and setting: then TTTACCACTGTCACGGGTCTTC, with -0.541; and TAGATCTTGTCATCCTCCTTGC, with 0.184; and TACTGCTGCCGCTTTCTCCGGG, with -0.242.
The same measure, in the same setting: in the case of TAGCTCGATGCTTCTCTAGTTT it was -0.684; in that of TTTTCCGGTCGAACCACAGTGC, -0.536; in that of ATAGATCTTGTCATCCTCCTTG, 0.536.
Regarding TTTTCCTCTTCCTCTTCGCTGC, the sensor-assay potency score (higher = more potent) is -0.23.

In another experiment the target is RNF122. Described as above. Particulars: shRNA.
With TTTGCTGATAAAATAGCAGCAG, the sensor-assay potency score (higher = more potent) is -0.0269.
In the case of TAACTTCTTGGCATCACCTTTA, the sensor-assay potency score (higher = more potent) is -0.252.
Consider TATAATTGTAACTTCTTGGCAT, for which the sensor-assay potency score (higher = more potent) is 0.823.
As to TTGCTGATAAAATAGCAGCAGA, the sensor-assay potency score (higher = more potent) was -0.908.
Still for that read-out and setting: in the case of ATCCGTATCGCTCACTCTGTGC it was -0.963.
In the case of AAGTCTTCCAGACAGACTGCGC, the sensor-assay potency score (higher = more potent) is -0.854.
Regarding ATATCCGTATCGCTCACTCTGT, the sensor-assay potency score (higher = more potent) was -0.868.
On the same count and under the same terms, in the case of TTTCACCAGACACTTGCGGTGA it was -0.949.

These data come from the OligoGym collection.
Further: reference of the scale not given here.
